These results are taken from the supplement of paper PMC5641865, “A screen for kinase inhibitors identifies antimicrobial imidazopyridine aminofurazans as specific inhibitors of the Listeria monocytogenes PASTA kinase PrkA” (The Journal of Biological Chemistry, 2017).

± gives the standard deviation of the averaged measurements.
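Further: End-point A600 read in BHI broth at 37 °C with 2% DMSO, inhibition computed as (1 − OD with compound plus ceftriaxone ÷ OD with ceftriaxone only) × 100.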

In the assay the test system is Listeria monocytogenes 10403S. Briefly: growth inhibition relative to ceftriaxone-alone control; higher = stronger potentiation of ceftriaxone growth inhibition. The settings on record: 10 µM; ceftriaxone 1 ug/ml; 12 h.
With `Cc1nn(C)c2cc(N(C)c3ccnc(Nc4cccc(S(N)(=O)=O)c4)n3)ccc12`, the growth inhibition was found to be 10.1 ± 1.2%.
As for `CNC(=O)c1cc(Oc2ccc(NC(=O)Nc3cc(C(C)(C)C)nn3-c3ccc4ncccc4c3)c(F)c2)ccn1` [DCC-2036 (Rebastinib)], the growth inhibition was 21 ± 0.51%.
Regarding `OCCn1cc(-c2cnc3nnn(Cc4ccc5ncccc5c4)c3n2)cn1`, the growth inhibition amounted to 22.9 ± 24%.
`O=C(Nc1n[nH]c2nc(-c3ccco3)c(Br)cc12)C1CC1`: the growth inhibition was -3.36 ± 3.1%.
As for `NS(=O)(=O)c1ccc(N/N=C2\C(=O)Nc3ccc(C(=O)NCCCn4ccnc4)cc32)cc1`, the figure is -3.24 ± 3.3%; as for `Cc1nc(Nc2ncc(C(=O)Nc3c(C)cccc3Cl)s2)cc(N2CCN(CCO)CC2)n1`, 32 ± 20%.
In the case of `Cc1ccc(C(=O)NC2CCC2)cc1-c1ccc(C(=O)NCC2CC2)cc1`, the growth inhibition is -1.49 ± 1.4%.
As to `CCn1c(-c2nonc2N)nc2c(C#CC(C)(C)O)nc(OC[C@@H](N)c3ccccc3)cc21`, the growth inhibition was found to be 71.3 ± 3.1%.
Turning to `CCS(=O)(=O)c1ccc(OC)c(Nc2nccc(N(C)c3ccc4c(C)n[nH]c4c3)n2)c1`, the growth inhibition amounted to 0.981 ± 2.5%.
On to `COc1ccc(-c2nn3ncccc3c2-c2ccnc(Nc3cccc(C(F)(F)F)c3)n2)cc1`, for which the growth inhibition worked out at 2.98 ± 4.9%.
Take `CNC(=O)Nc1ccc(-c2nc(N3CC4CCC(C3)O4)c3cnn(C4CCC5(CC4)OCCO5)c3n2)cc1`: the growth inhibition was 7.7 ± 6.6%.
Turning to `COc1ccc(-c2cc(-c3c[nH]nc3-c3ccccn3)ccn2)cc1`, the growth inhibition was found to be 3.1 ± 4.7%.
Next, `COc1ccc2c(Oc3ccc(NC(=O)c4c(C)n(CC(C)(C)O)n(-c5ccccc5)c4=O)nc3)ccnc2c1`: 28.9 ± 13%.
For the molecule `CCN1CCC(C(=O)Nc2n[nH]c3nnc(-c4cccc(F)c4F)cc23)CC1`, the growth inhibition is 0.339 ± 3.9%.
With `O=c1sn(-c2cccc3ccccc23)c(=O)n1Cc1ccccc1` [Tideglusib], the growth inhibition was 89.5 ± 12%.
Next, `N#Cc1c(NC(=O)c2ccc(F)cc2)sc2c1CCCC2`: 1.2 ± 5.5%; `CCc1nccc2c1nc(-c1nonc1N)n2CC`: -8.48 ± 4.8%; `O=C(O)c1ccc(Nc2ncc3c(n2)-c2ccc(Cl)cc2C(c2c(F)cccc2F)=NC3)cc1`: 91.3 ± 3.5%.
`FC(F)(F)c1cccc(Nc2nccc(-c3cnn4nc(-c5ccccc5)ccc34)n2)c1`: the growth inhibition is -7.85 ± 2.6%.
For the molecule `CCn1c(-c2nonc2N)nc2c(C#CCN)ncc(OCCCN)c21`, the growth inhibition is -1.03 ± 0.6%.
As for `CC1(COc2ccc3c(c2)ncn3-c2ccc3cccc(N4CCC(N)CC4)c3n2)COC1`, the figure is 32 ± 14%; as for `COc1cc2c(cc1Nc1nc(N3CCc4ccccc43)c3cc[nH]c3n1)N(C(=O)CN(C)C)CC2`, 7.28 ± 0.39%; as for `Cn1c(-c2nonc2N)nc2cnccc21`, -5.76 ± 4.5%.
For the molecule `COc1cc(CCc2cc(NC(=O)c3ccc(N4CC(C)NC(C)C4)cc3)n[nH]2)cc(OC)c1` (stereo not drawn), the growth inhibition amounted to 38.3 ± 21%.
Next, `Fc1ccc(-c2ncn(C3CCNCC3)c2-c2ccnc(Oc3ccc4c(c3)OCO4)n2)cc1`: -3.86 ± 1.5%; `CNC(=O)c1cc(Oc2ccc(NC(=O)Nc3ccc(Cl)c(C(F)(F)F)c3)c(F)c2)ccn1` [Regorafenib (BAY 73-4506)]: 85.5 ± 3.7%; `COc1ccc(-c2ccncc2)cc1C(N)=O`: -4.48 ± 7.1%.
As to `Nc1nc(Nc2ccc(S(N)(=O)=O)cc2)nn1C(=O)c1c(F)cccc1F`, the growth inhibition is 27.6 ± 6.5%.
Turning to `CO[C@@H](C(=O)N1Cc2[nH]nc(NC(=O)c3ccc(N4CCN(C)CC4)cc3)c2C1)c1ccccc1`, the growth inhibition is 45.2 ± 16%.
For `COc1cc2ncn(-c3cc(O[C@@H](C)c4ccccc4Cl)c(C(N)=O)s3)c2cc1OC`, the growth inhibition is -12.3 ± 4.7%.
For `COC(=O)Nc1nc2cc(Oc3cccc(NC(=O)Nc4cc(C(F)(F)F)ccc4F)c3)ccc2[nH]1`, the growth inhibition is -5.06 ± 1.8%.
As for `Cc1cccc(Nc2ncc(-c3ccccc3)o2)c1`, the figure is -0.369 ± 0.46%; as for `Nc1nc(N)c2nc(-c3cccc(O)c3)cnc2n1`, 8.99 ± 4.4%.
Take `CC(C)n1nc(-c2ccc3oc(N)nc3c2)c2c(N)ncnc21`: the growth inhibition was -0.352 ± 1.4%.
Next, `COc1cc2c(Oc3ccc4[nH]c(C)cc4c3F)ncnc2cc1OCCCN1CCCC1` [Cediranib (AZD2171)]: 46 ± 7.5%; `Cc1ccc(NC(=O)CC2CC2)cc1-c1ccc(C(=O)NCC2CC2)cc1`: -0.462 ± 0.33%.
For the molecule `Cc1cc2c(F)c(Oc3ncnn4cc(OC[C@@H](C)O)c(C)c34)ccc2[nH]1`, the growth inhibition was 15.5 ± 23%.
Regarding `CCN(CC)S(=O)(=O)c1ccc(OC)c(Nc2ncc(-c3ccccc3)o2)c1`, the growth inhibition is -5.97 ± 2.9%.
